High-throughput results as filed in PubChem.
The list is not random: actives were taken first. Their share in the collection is about 7.3%.
NPC1 promoter act = activates the NPC1 promoter | AID 485313 | Potency, µM (series often up to 9.22 µM), for inactives: at the top dose activation, actives largely listed as activators | actives 2.4% (n = 320,000) | Huh7 NPC1 promoter luciferase reporter, 24 h; further: % of control where 0% means no effect; nearly all actives have a fitted effect of over 60% in size
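Compounds in DMSO were transferred onto Huh7 NPC1-luciferase reporter cells pre-incubated 2 h; after 24 h at 37 °C, Amplite reagent was dispensed and luminescence recorded 10 min later.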
SMN2 splice enh = increases expression of the SMN2 splice variant; HEK293 SMN2-luciferase splicing reporter, luminescence, 30-36 h; Potency, µM (highest dose often 46.1 µM), without a hit: at the top dose activity change, positive = activation, hits mostly activators; actives 2.8% (n = 210,000); further: % of control where 0% means no effect; nearly all actives have a fitted effect of over 55% in size
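qHTS luciferase splicing reporter: luminescence rises when SMN2 exon 7 is included in transfected HEK293 cells. Compound exposure lasted 30-36 h at 37C, with 4.5 mM final sodium butyrate as control, followed by a ONE-Glo read.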
uPA generation = cell surface uPA generation inhibition. cell surface uPA generation assay, qHTS. Potency, µM (top dose mostly 38.3 µM), inactives show at the top dose activity change, negative = inhibition, most hits filed as inhibitors. actives 0.31% (n = 330,000); active means well fitted inhibition curve with a large enough effect; inconclusive means small, poorly fitted or top-dose-only effect; inactive means no such curve, though single readings can be large or run the other way; tested in mouse RAW 264.7 cells; further: on the % scale 0 is the no-effect control and ±100 the full control effect; nearly all actives have a fitted effect of over 55% in size
ELG1 genotoxic = genotoxicity induction in ELG1-luciferase HEK293T cells; actives 1.3% (n = 330,000); HEK293T ELG1-luciferase reporter, luminescence, 16 h; Potency, µM (top dose mostly 46 µM), inactives show top-dose activity change, positive = activation, usual class: activators; further: % of control where 0% means no effect; nearly all actives have a fitted effect of over 60% in size
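HEK293T cells expressing luciferase-tagged ELG1 were exposed to compound or DMSO vehicle for 16 hr at 37 °C and 5% CO2. Luciferase activity was then measured with ONE-Glo after 30 min at room temperature.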
FLuc counter = firefly luciferase modulation, counter-screen for miR-21 project; P08659; purified FLuc, Km substrates, luminescence inhibition; Potency, µM (series often up to 57.5 µM), for inactives: at the highest dose activity change, negative = inhibition, usual class: inhibitors; actives 6.9% (n = 360,000); AID 588342;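 further: plate controls were vehicle for no effect and reference inhibitor for full effect; nearly all actives have a fitted effect of over 55% in size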
Target sequence (P08659 whole entry, looked up): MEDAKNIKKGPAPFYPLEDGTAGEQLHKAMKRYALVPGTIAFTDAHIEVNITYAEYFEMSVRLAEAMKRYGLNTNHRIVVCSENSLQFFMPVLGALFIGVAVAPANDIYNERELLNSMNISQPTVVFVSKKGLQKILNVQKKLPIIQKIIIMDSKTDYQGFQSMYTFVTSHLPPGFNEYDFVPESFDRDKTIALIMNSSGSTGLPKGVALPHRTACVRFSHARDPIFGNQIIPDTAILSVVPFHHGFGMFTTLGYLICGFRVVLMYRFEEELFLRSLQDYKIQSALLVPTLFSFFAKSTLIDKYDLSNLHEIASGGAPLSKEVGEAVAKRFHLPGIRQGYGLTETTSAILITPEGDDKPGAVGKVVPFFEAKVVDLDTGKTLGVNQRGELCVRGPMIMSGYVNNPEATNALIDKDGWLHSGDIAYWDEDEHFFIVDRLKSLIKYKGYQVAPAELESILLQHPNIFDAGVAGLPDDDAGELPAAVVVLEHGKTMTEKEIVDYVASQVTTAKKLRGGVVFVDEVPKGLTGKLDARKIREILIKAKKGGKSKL
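Biochemical qHTS of compounds, final roughly 60 µM downward over six points, against 10 nM purified firefly luciferase using Km concentrations of substrates (10 uM D-luciferin, 10 uM ATP) in Tris acetate pH 7.5 buffer; luminescence output.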
Rab9 promoter act = activators of Rab9 promoter; actives 2.8% (n = 320,000); Huh7 Rab9 promoter-luciferase reporter, luminescence, 24 h; Potency, µM (titrated, usually from 9.22 µM), for the others: at the top dose activation, negative = inhibition, hits mostly activators; further: % of control where 0% means no effect; nearly all actives have a fitted effect of over 60% in size
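Measured in stably transfected Huh7 cells bearing a Rab9 promoter–luciferase construct: 24 h compound treatment at 37 °C, followed by luminescence detection.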
* hit, by the source's call. Unless noted, the call rests on the fitted dose curve; in most records, active means well fitted curve in the direction sought with a large enough effect; inconclusive means small, poorly fitted or top-dose-only effect, or another doubt; inactive means no such curve, though single readings can be large; an effect the other way counts as inactive or inconclusive. Potency means the concentration at half of the fitted maximal effect.

What do the screens show for `CC(=O)c1cccc(NC(=O)c2ccc3ccccc3c2)c1`?
NPC1 promoter act: 3.16µM*; uPA generation: -17.5%; ELG1 genotoxic: inconclusive; FLuc counter: 1.9µM*; Rab9 promoter act: 2.82µM*

What do the screens show for `COc1ccc(C(=O)/C=C2/C(=O)Nc3ccccc32)cc1OC`?
NPC1 promoter act: -0.9%; uPA generation: 1.4%; ELG1 genotoxic: 6.6%; FLuc counter: -13.7%; Rab9 promoter act: -0.8%

Results for COC(=O)c1ccc2c(c1)C(C)(C)C(/C=C/c1ccccc1O)=[N+]2C ?
NPC1 promoter act: -42.1%; SMN2 splice enh: -93.3%; ELG1 genotoxic: inconclusive; FLuc counter: 15.1µM*; Rab9 promoter act: -45.3%

What do the screens show for `CC(C)(C)OC(=O)N1CCC(c2c(C(=O)NCc3ccccc3)cnn2-c2cccc(F)c2)CC1`?
FLuc counter: -2.3%

How did CC(=O)Oc1ccc(C(=O)Nc2cccc(C(=O)NC(C)(C)C)c2)cc1 do in these assays?
NPC1 promoter act: 1.8%; SMN2 splice enh: -22.6%; uPA generation: -3.4%; ELG1 genotoxic: 1.1%; FLuc counter: 19µM*; Rab9 promoter act: -8.0%

Results for COc1cc(/C=N\NC(=O)c2sc(N)nc2C)cc(OC)c1OC ?
NPC1 promoter act: -0.2%; SMN2 splice enh: 9.7%; uPA generation: -0.1%; ELG1 genotoxic: 6.9%; FLuc counter: 15.1µM*; Rab9 promoter act: 12.3%

What do the screens show for `COc1cccc(N2C(=O)CSC23C(=O)N(CC(=O)NCc2ccc(C)cc2)c2ccccc23)c1` (stereo not given)?
FLuc counter: -8.1%

How did COc1cccc(-c2nn(-c3ccc(C)cc3)cc2C(=O)N(C)CC(=O)Nc2cccc(F)c2)c1 do in these assays?
NPC1 promoter act: -3.3%; uPA generation: 2.1%; ELG1 genotoxic: -12.9%; FLuc counter: 8.49µM*; Rab9 promoter act: -6.9%

What do the screens show for `Cn1c(SCC(=O)NCc2cccs2)nnc1-c1cccs1`?
SMN2 splice enh: -14.4%; uPA generation: 4.1%; FLuc counter: 2.7%

What do the screens show for `Cc1ccc(C(=O)Nc2ccc(F)cc2F)o1`?
NPC1 promoter act: 10.9%; SMN2 splice enh: -7.9%; uPA generation: 1.2%; ELG1 genotoxic: -0.7%; FLuc counter: -19.7%; Rab9 promoter act: 21.4%

What do the screens show for `COc1ccc(/C=C2\CCn3c2nc2ccccc2c3=O)cc1OC`?
NPC1 promoter act: 3.55µM*; uPA generation: 11.7%; ELG1 genotoxic: inconclusive; FLuc counter: 8.49µM*; Rab9 promoter act: 2.51µM*

How did CO[C@]1(NC(=O)C(C(=O)O)c2ccc(O)cc2)C(=O)N2C(C(=O)O)=C(CSc3nnnn3C)COC21 (stereo not given in full) do in these assays?
SMN2 splice enh: 0.7%

What do the screens show for `CCOC(=O)c1ccc(NC(=O)CSc2nc(-c3ccc(OC)cc3)cc(C(F)(F)F)c2C#N)cc1`?
SMN2 splice enh: -2.2%; FLuc counter: 4.6%

What do the screens show for `O=Cc1ccc(OCc2ccc3ccccc3c2)cc1`?
NPC1 promoter act: 14.8%; uPA generation: -3.1%; ELG1 genotoxic: inconclusive; FLuc counter: 5.36µM*; Rab9 promoter act: inconclusive

What do the screens show for `Cc1cc(C2=NNC(=NC3CC3)SC2)c(C)n1-c1c(C)n(C)n(-c2ccccc2)c1=O`?
NPC1 promoter act: 5.5%; SMN2 splice enh: -4.4%; uPA generation: 0.4%; ELG1 genotoxic: -3.1%; FLuc counter: -6.3%; Rab9 promoter act: -12.1%

How did CC1(C)Oc2cc3oc(=O)ccc3cc2C[C@@H]1O do in these assays?
uPA generation: 2.6%; ELG1 genotoxic: 9.3%

How did O=C(/C=C/c1ccccc1Cl)Nc1ccc(Cl)cn1 do in these assays?
NPC1 promoter act: inconclusive; uPA generation: 7.8%; ELG1 genotoxic: inconclusive; FLuc counter: -6.0%; Rab9 promoter act: 1.12µM*

Results for O=C(NCc1cc([N+](=O)[O-])ccc1O)c1cccnc1Sc1ccccc1 ?
NPC1 promoter act: 2.4%; uPA generation: 5.8%; ELG1 genotoxic: -0.6%; FLuc counter: 16.9µM*; Rab9 promoter act: -3.3%

How did CCOc1ccccc1CNC(=O)C1CCN(C(=O)N2CCOc3ccc(Cl)cc32)CC1 do in these assays?
FLuc counter: -8.1%

How did CCOC(=O)c1c(NC(=O)Cc2coc3cc(C)ccc23)sc2c1CCCC2 do in these assays?
SMN2 splice enh: 3.1%; FLuc counter: -12.4%

Results for COc1ccc(-c2cc(C(=O)NCc3cccs3)no2)cc1 ?
NPC1 promoter act: 2.51µM*; uPA generation: -4.5%; ELG1 genotoxic: inconclusive; FLuc counter: inconclusive; Rab9 promoter act: 4.47µM*

Results for CCCCC/C=C\C/C=C\C/C=C\C/C=C\CCCCCC(=O)NCCCC(=O)O ?
SMN2 splice enh: 19.5%

How did CCOc1cc(C2NN=C(c3ccc(C)cc3)S2)ccc1O (stereo not given) do in these assays?
NPC1 promoter act: 3.16µM*; SMN2 splice enh: 15.8µM*; uPA generation: -3.1%; ELG1 genotoxic: inconclusive; FLuc counter: 5.36µM*; Rab9 promoter act: 3.55µM*

What do the screens show for `CCOC(=O)Cc1csc(NC(=O)COc2ccc(C)cc2)n1`?
NPC1 promoter act: -0.6%; uPA generation: inconclusive; ELG1 genotoxic: -0.3%; FLuc counter: 13.5µM*; Rab9 promoter act: -0.6%

What do the screens show for `Cc1ccsc1C(=O)Nc1ccc(OCc2ccccc2)cc1`?
NPC1 promoter act: 1.58µM*; uPA generation: -1.3%; ELG1 genotoxic: inconclusive; FLuc counter: 1.51µM*; Rab9 promoter act: 1.12µM*

What do the screens show for `Oc1ccc(/C=N/N2CCN(c3ccccn3)CC2)cc1`?
NPC1 promoter act: 1.4%; uPA generation: inconclusive; ELG1 genotoxic: 13.8%; FLuc counter: inconclusive; Rab9 promoter act: -0.7%

What do the screens show for `CC(C)[C@H](NC(=O)C1CC(=O)N(c2ccc3c(c2)OCO3)C1)C(=O)NC1CCCC1` (stereo not given in full)?
NPC1 promoter act: -0.2%; uPA generation: 9.4%; ELG1 genotoxic: 0.0%; FLuc counter: 3.2%; Rab9 promoter act: -0.8%

Results for CC(=O)N/C(N)=N/c1nc2cc([N+](=O)[O-])ccc2o1 ?
NPC1 promoter act: inconclusive; uPA generation: -0.3%; ELG1 genotoxic: inconclusive; FLuc counter: inconclusive; Rab9 promoter act: 3.16µM*

What do the screens show for `COc1ccc(N(/N=C2\Sc3ccccc3C2=O)C(C)=O)cc1`?
NPC1 promoter act: 10.5%; SMN2 splice enh: 15.8µM*; uPA generation: 12.6%; ELG1 genotoxic: inconclusive; FLuc counter: 12µM*; Rab9 promoter act: inconclusive

Results for COC(=O)c1ccc(NC(=O)C(=O)N2CCCC2)cc1 ?
NPC1 promoter act: 2.82µM*; SMN2 splice enh: inconclusive; uPA generation: -1.3%; ELG1 genotoxic: inconclusive; FLuc counter: 21.3µM*; Rab9 promoter act: inconclusive
